In the library only some 6% were active in any assay of this set; here they are far more common.
D1 agonist – agonists of human D1 dopamine receptor; HEK293 T-REx D1 cells, calcium flux, agonist mode; P21728; 360,000 compounds, 1% hits; activation, % at 2 µM; in the data active = activation above about 30%; note: 0% is about no effect
Target sequence (P21728 whole entry, looked up): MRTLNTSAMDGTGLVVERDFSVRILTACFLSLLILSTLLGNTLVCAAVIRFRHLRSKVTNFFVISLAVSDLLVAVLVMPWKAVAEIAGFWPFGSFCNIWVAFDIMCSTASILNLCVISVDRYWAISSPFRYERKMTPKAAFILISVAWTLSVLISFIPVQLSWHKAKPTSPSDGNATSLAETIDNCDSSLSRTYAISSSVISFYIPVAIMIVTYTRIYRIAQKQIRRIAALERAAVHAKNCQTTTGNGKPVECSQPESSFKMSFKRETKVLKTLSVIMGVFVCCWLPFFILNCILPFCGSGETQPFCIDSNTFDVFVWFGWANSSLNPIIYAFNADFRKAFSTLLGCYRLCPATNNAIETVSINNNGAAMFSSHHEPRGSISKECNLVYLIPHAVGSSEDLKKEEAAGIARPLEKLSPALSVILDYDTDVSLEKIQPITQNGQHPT
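Inducible HEK293 T-REx D1 cells, force-coupled to calcium signalling, were plated at 4000 cells/well with tetracycline and held overnight at 30 C. After no-wash calcium dye loading, compound-evoked calcium rise over 180 s flagged agonists.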
BCR signal inh – chronic active BCR signaling inhibition. ABC-DLBCL IkBa-CBG/CBR reporter, luminescence ratio, 4 h. Potency, µM (highest dose often 46.1 µM), for inactives: top-dose activity change, negative = inhibition, most hits filed as inhibitors. 340,000 compounds, 0.05% hits; active = well fitted inhibition curve with a large enough effect in the signal ratio, with a control signal flat, not every such curve was filed as active; inconclusive = small, poorly fitted or top-dose-only effect, or effect the other way, or a change in a side signal; the % refers to the signal ratio;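 note: potency is the fitted concentration of half-maximal effect; plate controls were basal doxycycline-induced cells for no effect and cells given 10 µM MG132 for full effect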
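Compounds up to 46 uM were incubated four hours with TMD8 cells whose green CBG68 luciferase is fused to IkappaBalpha; red CBR luminescence normalised the signal, and concentration-effect curves were fitted to fusion, red and ratio data.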
D1 antagonist – blocks dopamine activation of the human D1 receptor; AID 504652; HEK293 TREx D1 cells, calcium flux, dopamine EC80; stronger effect = lower value; P21728; activity change, negative = inhibition, % at 10 µM; 360,000 compounds, 3.2% hits; in the data active = activity change below about -30%; note: % is set by controls: 0 for no effect and ±100 for the full control effect
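Inducible Hek293 Trex D1 cells (tetracycline, overnight, 30 C). Calcium dye 30–90 min RT. Antagonist mode: EC80 dopamine added after 180 s compound read.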
D3 antag – D3 dopamine receptor (human) antagonism; 360,000 compounds, 2.5% hits; max response, negative = inhibition, %; D3R cells, DiscoveRx beta-arrestin luminescence, antagonist mode; stronger effect = lower value; in the data active = max response below about -50%; inconclusive = no clear call, values can overlap the other calls; note: % is set by controls: 0 for no effect and ±100 for the full control effect
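Cells plated overnight at 1500 cells/well, then exposed to library compounds with dopamine controls for 90 minutes at 37 degrees C. DiscoveRx reagent added for 30–60 minutes at room temperature; luminescence read, quantitative HTS format.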
D1 potentiator – potentiators of human D1 dopamine receptor | HEK293 TREx D1 cells, calcium flux, dopamine EC20 potentiation | P21728 | 360,000 compounds, 0.036% hits | AID 504651 | potentiation, % at 10 µM; in the data active = potentiation above about 30%; note: 0% is about no effect
D3 ag – activates the human D3 dopamine receptor; max activation, %; P35462; D3R DiscoveRx beta-arrestin cells, luminescence, 90 min; 410,000 compounds, 0.58% hits; in the data active = max activation above about 30%; note: 0% is about no effect
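Agonist-mode cell screen: cells plated at 1500/well and incubated overnight at 37 °C, then exposed to library compounds for 90 min at 37 °C. Detection reagent was added for 30–60 min at room temperature, and luminescence was read.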
The depositor's hits bear a star.

Screening Cc1ccc(-c2csc(N(CCCN(C)C)C(=O)c3ccco3)n2)cc1 returned D1 agonist 1, BCR signal inh 2%, D1 antagonist -1, D3 antag inconclusive, D1 potentiator 0 and D3 ag -17.
COCCOC1CCN(Cc2cn(Cc3ccccc3)nc2-c2cc3ccccc3o2)CC1 was read as D1 agonist 7, BCR signal inh inconclusive, D1 antagonist 8, D3 antag -19, D1 potentiator 0 and D3 ag -13.
O=C(O)c1cc(-c2ccc(/C=N/Nc3ccc([N+](=O)[O-])cn3)o2)ccc1Cl was read as D1 agonist 12, BCR signal inh 27%, D1 antagonist -8, D3 antag -75*, D1 potentiator 6 and D3 ag -20.
Screening CCN(CC)CCNC(=O)c1ccc(NC(=O)c2cccc(S(=O)(=O)Nc3ccc(C)cc3)c2)cc1 returned D1 agonist 1, BCR signal inh -21%, D1 antagonist -77*, D3 antag -4, D1 potentiator -19 and D3 ag -3.
Screening CCOc1cc(C2C(C(=O)c3ccc(C)o3)=C(O)C(=O)N2CCc2ccccc2)ccc1O (configuration not stated) returned D1 agonist 0, BCR signal inh 7%, D1 antagonist -6, D3 antag -56*, D1 potentiator -1 and D3 ag 0.
Screening CC1CCCCN1C(=O)c1ccc(COc2ccc([N+](=O)[O-])cc2)o1 (configuration not stated) returned D1 agonist 15, BCR signal inh -11%, D1 antagonist -36*, D3 antag 11, D1 potentiator -7 and D3 ag -3.
C(=C\c1ccc2nncn2c1)/c1ccccc1 was read as D3 antag 17 and D3 ag -3.
`Cc1ccccc1NC(=O)c1ccc([N+](=O)[O-])o1` gave D1 agonist 0, BCR signal inh inconclusive, D1 antagonist -1, D3 antag 3, D1 potentiator 3 and D3 ag -2.
`Cc1ccc(/C=C/C(=O)NCCCc2ccccc2)cc1` gave D1 agonist 22, BCR signal inh 11%, D1 antagonist -40*, D3 antag 10, D1 potentiator -8 and D3 ag 0.
Screening Cc1cc(C(C)(C)C)ccc1OCCOCCN1CCCC1 returned D1 agonist 21, BCR signal inh inconclusive, D1 antagonist -4, D3 antag 1, D1 potentiator -4 and D3 ag -24.
For CCc1ccc2c(CN3CCc4cc(OC)c(OC)cc4C3)cc(=O)oc2c1 the results were D1 agonist 2, BCR signal inh 0%, D1 antagonist -1, D3 antag -20, D1 potentiator 3 and D3 ag 31*.
Screening COc1cc(Nc2ccn3nc(-c4ccc(F)cc4)cc3n2)cc(OC)c1OC returned D3 antag 109 and D3 ag 9.
`COc1cc(C(=O)NCCCN2CCCC2=O)ccc1OCc1ccc(Cl)cc1Cl` gave D1 agonist 38*, BCR signal inh -19%, D1 antagonist -16, D3 antag -7, D1 potentiator -10 and D3 ag 1.
For COCCNC(=O)C1(C)CCCN(Cc2ccc(-c3ccccn3)cc2)C1 (configuration not stated) the results were D3 antag 10 and D3 ag 0.
For Cc1ccccc1C=O the results were D1 agonist 1, BCR signal inh -2%, D3 antag 5, D1 potentiator -2 and D3 ag 5.
`Cc1occc1C(=O)N/N=C/c1sc(N2CCOCC2)nc1-c1ccccc1` gave D1 agonist 1, BCR signal inh -11%, D1 antagonist -17, D3 antag -54*, D1 potentiator -2 and D3 ag 5.
For O=C(Nc1ccc(F)c(Cl)c1)c1cc(C2CCCCN2C(=O)CCc2ccccc2)on1 (configuration not stated) the results were D3 antag -2 and D3 ag -10.
